# Results from PubChem BioAssay (NCATS).
# Records with an inconclusive call do not appear. Calls of active or inactive are those of the source. Calls follow the shape of the dose curve; as a rule, active = well fitted inhibition curve with a large enough effect; inconclusive = small, poorly fitted or top-dose-only effect; inactive = no such curve, though single readings can be large or run the other way.
# Assay: Primary qHTS for inhibitors of nuclear receptor binding SET domain protein 2 (NSD2) in an RCH-ACV wild type WT cells (2C) (AID 1645877); also: nearly all actives have a fitted effect of over 70% in size
# Conditions: RCH-ACV (leukaemia line) NSD2 WT (2C) viability, CellTiter-Glo, 72 h; series mostly up to 44.9 µM; activity change, negative = cell killing: at the top concentration
# % is scaled to controls: 0 for no effect and ±100 for the full control effect.
SMILES,"activity change, negative = cell killing",outcome
CC(=O)OC(C)C(C)(O)C(=O)O[C@@H]1CC[C@]2(C)CC(=O)C(=C(C)C)C[C@H]2[C@]1(C)OC(C)=O (stereo partly drawn),-14.5% [at 17.3 µM] (inactive),
CC(=O)OC1CC2(C)C(CCC(C)C23Cc2c(O)cc4c(c2O3)CNC4=O)C(C)(C)C1O (stereo not drawn),-16.6% [at 17.3 µM] (inactive),
C=CCc1cc(OC)c(OC(C)C(O)c2ccc(O)c(OC)c2)c(OC)c1 (stereo not drawn),-2.27% (inactive),
OC[C@H]1O[C@@H](O[C@H]2[C@H](O)[C@@H](CO)O[C@@H](OCc3ccccc3)[C@@H]2O[C@@H]2OC[C@](O)(CO)[C@H]2O)[C@H](O)[C@@H](O)[C@@H]1O,1.01% [at 17.3 µM] (inactive),
CC1CCC23COC(=O)C2=CC(O)CC3C1(C)CCc1ccoc1 (stereo not drawn),-6.61% (inactive),
CC(C/C=C/C(C)(C)O)C1CCC(C)(O)C(O)C1 (stereo not drawn),,inactive
COc1ccc(-n2[nH]c3c(cnc4ccccc43)c2=O)cc1,3.86% (inactive),
C[C@H]1[C@H](C)CC[C@]2(C(=O)O)CC[C@]3(C)C(=CCC4[C@@]5(C)C[C@@H](O)[C@H](O)C(C)(C)C5CC[C@]43C)[C@H]12 (stereo partly drawn),-8.9% [at 17.3 µM] (inactive),
C/C(CO)=C1/CCC23COC(C2)C(O)(C(=O)O)CCC13 (stereo not drawn),-11.5% (inactive),
CC1=CC(=O)C2C(C)(C)CCC[C@]2(C)[C@H]1CC[C@H](C)CC(=O)O (stereo partly drawn),-0.611% (inactive),
COc1ccc2c(c1)N1C(=O)C[C@@]34C=CC[N@+]5([O-])CC[C@H]2[C@H](CC3)[C@@]145,,inactive
CC(C)=CCc1cc(O[C@@H]2O[C@H](CO[C@@H]3OC[C@](O)(CO)[C@H]3O)[C@@H](O)[C@H](O)[C@H]2O)ccc1O,-0.137% [at 17.3 µM] (inactive),
COC(=O)C(CC1(O)c2ccccc2N2C(=O)C(CC(C)C)NC21)n1cnc2ccccc2c1=O (stereo not drawn),-6.62% [at 17.3 µM] (inactive),
